Laboratory results from PubChem BioAssay (NCI).
Compounds without any hit were thinned out: in the full panel of roughly 79,000, 15% have a hit. Cut-off read from the data, not from the text of the source: active = growth inhibition above about 70%; inactive = the rest.

Assays:
[1] = NCI Yeast Anticancer Drug Screen. Data for the rad50 strain (AID 155);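 note: 0% = growth of vehicle-only cultures of the same strain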; details: S. cerevisiae rad50 strain growth inhibition; at 50.0 µM; stronger effect = higher value
Summary of the method: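 Readout: growth inhibition relative to vehicle-treated cultures. Compound exposure was carried out in a genetically defined yeast strain deficient in DNA damage repair.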

[2] = NCI Yeast Anticancer Drug Screen. Data for the mec2-1 strain (AID 157); details: S. cerevisiae mec2-1 strain, at 50.0 µM, stronger effect = higher value
Summary of the method: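 Compounds were applied to mec2-1 yeast cells. Their growth was then compared with that of vehicle-treated cultures to give growth inhibition.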

[3] = NCI Yeast Anticancer Drug Screen. Data for the sgs1 mgt1 strain (AID 161);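 note: 0% = growth of cultures given vehicle only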; details: S. cerevisiae sgs1 mgt1 strain, at 50.0 µM, stronger effect = higher value
Summary of the method: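 This yeast growth screen uses a strain with defined DNA-repair lesions; compound-treated growth is compared with vehicle-treated growth.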

[4] = NCI Yeast Anticancer Drug Screen. Data for the cln2 rad14 strain (AID 165);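 note: 0% = growth equal to vehicle treated cultures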; details: S. cerevisiae cln2 rad14 strain, at 50.0 µM, stronger effect = higher value
Summary of the method: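 Strain: cln2 rad14 yeast, altered in cell cycle control and DNA damage repair. Read-out: growth inhibition vs vehicle.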

[5] = NCI Yeast Anticancer Drug Screen. Data for the bub3 strain (AID 167); details: S. cerevisiae bub3 mutant strain, at 50.0 µM, stronger effect = higher value
Summary of the method: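 Readout: yeast growth inhibition, expressed relative to vehicle-only wells. The test organism is a mutant strain from a panel with lesions in DNA repair or checkpoint genes.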

[6] = NCI Yeast Anticancer Drug Screen. Data for the mlh1 rad18 strain (AID 175); details: S. cerevisiae mlh1 rad18 strain growth inhibition; at 50.0 µM; stronger effect = higher value
Summary of the method: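 A repair-deficient yeast strain is exposed to test compound, and growth is scored relative to vehicle-treated controls.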

Measured: growth inhibition

COc1cc2c(c(OC)c1OC)-c1ccc(SC)c(=O)cc1[C@@H](NC(=O)C(F)(F)F)CC2
inactive: [1] 11.1% | [2] -53.7% | [3] -18.1% | [4] -13.8% | [5] -12.7% | [6] -4.75%

CN(C)CCCc1c2ccccc2nc2ccc(Cl)cc12
inactive: [1] 12.5% | [2] 4.5% | [3] -10% | [4] -2.65% | [5] 2.65% | [6] 26.5%

CC(C)=CC(=O)C/C(=N\NC(N)=S)C(=O)Nc1ccc(Cl)cc1
inactive: [1] -7.4% | [2] -27.5% | [3] 5.55% | [4] 9.45% | [5] 5.1% | [6] -1.3%

C(#Cc1c2ccccc2c(C#Cc2ccccc2)c2c(-c3ccccc3)cccc12)c1ccccc1
inactive: [1] -11.1% | [2] 13.1% | [3] -3.5% | [4] 4.05% | [5] 45.6% | [6] 24.5%

Cc1ccc2ccccc2c1CP(=O)(O)O
inactive: [1] -18.9% | [2] -11.1% | [3] -10.4% | [4] -10.6% | [5] 15.2% | [6] -31.4%

ON=C(C(Cl)(Cl)Cl)C(Cl)(Cl)Cl
inactive: [1] -17.2% | [2] -26% | [3] -8.35% | [4] 4.9% | [5] -11.9% | [6] -29.8%

NCCCC(N)C(=O)O (configuration not stated)
inactive: [1] -16.9% | [2] -17.4% | [3] -33.5% | [4] -12.7% | [5] -42.6% | [6] -19.7%

NC(N)=N/N=C/c1c(-c2ccc(Cl)cc2)nc2n1CCS2
inactive: [1] -36.6% | [2] -51.6% | [3] -18% | [4] -10.9% | [5] -5.05% | [6] -25.2%

COC1=NS(=O)(=O)C2(O1)c1ccccc1-c1ccccc12
inactive: [1] 15.2% | [2] 17.2% | [3] 11.4% | [4] 13.2% | [5] 25.8% | [6] 12.3%

CC1=C(C(=O)Nc2c(C)cccc2C)C(c2ccccc2Cl)C(C(=O)Nc2c(C)cccc2C)=C(C)N1
inactive: [1] -39.4% | [2] -6.4% | [3] -27.4% | [4] -20.9% | [5] -13.8% | [6] -11.7%

c1ccc2nc3ccccc3cc2c1
inactive: [1] 2.7% | [2] 19.6% | [3] 27.1% | [4] 27.8% | [5] 3.1% | [6] 5.95%

CCCOC(=O)OCCC
inactive: [1] -9.8% | [2] -37.3% | [3] -4.9% | [4] 2.9% | [5] -31.8% | [6] -10.9%

S=c1[nH]c(=S)c2nnn(-c3ccccc3)c2[nH]1
inactive: [1] -47% | [2] -38% | [3] -31.5% | [4] -25.9% | [5] -47.9% | [6] -34%

O=C(O)CN1C(=O)NC(C2CC2)(C2CC2)C1=O
inactive: [1] -3.15% | [2] -7.15% | [3] -12.8% | [4] -23.2% | [5] 8.85% | [6] 6.6%

CC(NC(=O)CNC(=O)CN)C(N)=O (configuration not stated)
inactive: [1] -23.9% | [2] -0.65% | [3] -17.1% | [4] 5.9% | [5] 8.25% | [6] -17.2%

CC(C)(N)CNc1ccccc1
inactive: [1] -0.55% | [2] -4.95% | [3] -9.85% | [4] -11.1% | [5] 15.7% | [6] -4.4%

CCOC(=O)/C(=C\c1ccc(OCc2ccccc2)c(OC)c1)C(=O)c1ccccc1
inactive: [1] 15.6% | [2] -9.55% | [3] 8.3% | [4] -5.15% | [5] -13.4% | [6] -15.3%

COc1ccc(/C=C/C(=O)c2sc(N)nc2C)cc1
inactive: [1] 26.5% | [2] -5.55% | [3] -0.4% | [4] 24.6% | [5] 3.95% | [6] 13.6%

c1ccc(-c2nc(-c3ccccc3)c(-c3ccccc3)[nH]2)cc1
inactive: [1] -0.85% | [2] 28.1% | [3] 12.2% | [4] 11.2% | [5] 5.05% | [6] -36.2%

COc1ccc(NC(C)=O)c([N+](=O)[O-])c1
inactive: [1] 23.3% | [2] 0.25% | [3] 19.3% | [4] 16.3% | [5] -8.35% | [6] 6.3%

CC(C)(C)NNC(=O)/C(=C/c1ccc(Oc2ccc(Cl)c(Cl)c2)cc1)NC(=O)c1ccccc1
inactive: [1] 7.45% | [2] 1.1% | [3] 2.1% | [4] -4.2% | [5] -1.6% | [6] 16.1%

COc1ccccc1-n1c(O)c(N=Nc2ccc(Cl)cc2)c(=O)n(-c2ccc(I)cc2)c1=S
inactive: [1] 45.4% | [2] 10% | [3] 36% | [4] -9% | [5] 1.25% | [6] 27.1%

CCSc1ccc(N=[N+]([O-])c2ccc(SCC)c(Cl)c2)cc1Cl
inactive: [1] -5.6% | [2] 10.8% | [3] 1.65% | [4] -17.1% | [5] -4.6% | [6] 9.3%

NC(C(=O)O)c1ccccc1 (configuration not stated)
inactive: [1] -0.85% | [2] -23.4% | [3] -3.85% | [4] -1.9% | [5] -10.7% | [6] -19.5%

CC1(C)N=C(C(N)=O)c2ncn(CCO)c2N1
inactive: [1] -12.4% | [2] -34% | [3] -21.6% | [4] -10.7% | [5] -9.95% | [6] -23.4%

CSc1ccccc1N1C(=O)CSC1=S
inactive: [1] -7.8% | [2] 4.4% | [3] 41.5% | [4] 19.1% | [5] -4.1% | [6] 22.2%

CC(C)=C1CCC/C1=N\Nc1ccc([N+](=O)[O-])cc1[N+](=O)[O-]
inactive: [1] -5.9% | [2] -1.35% | [3] 0.15% | [4] -25.8% | [5] 4.6% | [6] -8.75%

COCC/C=C\CN(C(C)C)C(C)C
inactive: [1] -9.5% | [2] -13.3% | [3] -0.4% | [4] 5.45% | [5] 3.5% | [6] 1.05%

Cc1cc(-c2ccccc2)n(C(C(=O)c2ccccc2)c2ccccc2)n1 (configuration not stated)
inactive: [1] 13.8% | [2] -10.4% | [3] -0.15% | [4] -5.6% | [5] -26.7% | [6] -15.2%

CC(C)C1OC(c2ccccc2)OCC1(C)C (configuration not stated)
inactive: [1] -14.8% | [2] -18.2% | [3] -4.15% | [4] -39.2% | [5] -4.15% | [6] 6.35%

CSc1nc(NC2OCC(O)C(O)C2O)c(Cl)c(=O)[nH]1 (configuration not stated)
inactive: [1] -13.5% | [2] -2.1% | [3] 12.3% | [4] -4.15% | [5] 2.55% | [6] 0.75%

COC1OC(CBr)C(OC(=O)c2ccccc2)C(OC(C)=O)C1OC(C)=O (configuration not stated)
inactive: [1] -23.9% | [2] -4.6% | [3] -12.2% | [4] 11% | [5] -1.5% | [6] -22.8%

CCCC[N+](CCCC)(CCCC)CC(=O)[O-]
inactive: [1] 5.7% | [2] -3.1% | [3] -19.8% | [4] -45.1% | [5] -8.3% | [6] -24.6%

Nc1nc(CCC(=O)Nc2cccc(C(F)(F)F)c2)cc(-c2ccc3ccccc3c2)n1
inactive: [1] -8.3% | [2] -23.5% | [3] -77.7% | [4] -10.2% | [5] -5.5% | [6] -31.6%

O=C(COc1cc(Cl)ccc1Cl)NCc1ccc(Cl)cc1
inactive: [1] 15.2% | [2] 2.1% | [3] 12.6% | [4] 10.1% | [5] 34.1% | [6] 14.8%

COc1cc(N=Nc2ccccc2)cc(/C=N\NC(=S)Nc2cccc(C)c2)c1O
inactive: [1] 35.2% | [2] 19.9% | [3] 29.8% | [4] 24.9% | [5] -8.15% | [6] 39.7%

O=C(O)CC1CC2CC(=O)C1C2 (configuration not stated)
inactive: [1] -28.1% | [2] -30.7% | [3] -14.7% | [4] -1.2% | [5] -23.6% | [6] 12.2%

COc1cccc(-c2nsc(=O)o2)c1
inactive: [1] 41.5% | [2] 23.1% | [3] 24.3% | [4] -1.4% | [5] 52.6% | [6] 32.6%

O=C(/C=C/c1ccc2c(c1)OCO2)CC(=O)/C=C/c1ccc2c(c1)OCO2
inactive: [1] 3.5% | [2] 19.6% | [3] 11.3% | [4] 7.15% | [5] -4.3% | [6] -15.6%

CCCCCOC(=O)c1cccnc1
inactive: [1] -8.75% | [2] -16.1% | [3] -15% | [4] -0.2% | [5] 0.7% | [6] -1.5%

COC(C)CCOC(=O)c1cccc(C)c1 (configuration not stated)
inactive: [1] 9% | [2] -6.8% | [3] 3.8% | [4] -24% | [5] 24.8% | [6] 1.9%

O=C(O)c1ccccc1/C=N\NC1=NCCN1
inactive: [1] -45.1% | [2] -13.4% | [3] -11.4% | [4] 12.7% | [5] -13.7% | [6] -6.35%
